# In the supplement of paper PMC3334620:
# The full ranking holds about 33,000 sequences; the median of “E-score (-0.5 to 0.5)” is about -0.054, and the highest 2% start at about 0.39. The full list was thinned out, with the highest values kept by preference.
# Target: Ylr278c (UniProt Q05854)
# Assay: PBM E-score (8-mer binding enrichment) (E-score (-0.5 to 0.5)); higher = stronger / more preferred TF binding
# Details: protein concentration: 200 nM; construct: GST-DNA-binding domain
# Method: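 Universal 'all 10-mer' protein binding microarrays (Agilent AMADID 015681) probed with GST-tagged S. cerevisiae TFs (full-length or DBD) made by in vitro transcription/translation (PURExpress), about 100-200 nM. Bound TF was detected with fluorescent anti-GST. Each ungapped 8-mer (which stands for itself and its reverse complement) is scored by the PBM enrichment score (E-score), a modified Wilcoxon-Mann-Whitney statistic from -0.5 to +0.5, computed with the Universal PBM Analysis Suite. Scale: above 0.35 generally sequence-specific binding.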
# UniProt Q05854, sequence (Q05854 whole entry): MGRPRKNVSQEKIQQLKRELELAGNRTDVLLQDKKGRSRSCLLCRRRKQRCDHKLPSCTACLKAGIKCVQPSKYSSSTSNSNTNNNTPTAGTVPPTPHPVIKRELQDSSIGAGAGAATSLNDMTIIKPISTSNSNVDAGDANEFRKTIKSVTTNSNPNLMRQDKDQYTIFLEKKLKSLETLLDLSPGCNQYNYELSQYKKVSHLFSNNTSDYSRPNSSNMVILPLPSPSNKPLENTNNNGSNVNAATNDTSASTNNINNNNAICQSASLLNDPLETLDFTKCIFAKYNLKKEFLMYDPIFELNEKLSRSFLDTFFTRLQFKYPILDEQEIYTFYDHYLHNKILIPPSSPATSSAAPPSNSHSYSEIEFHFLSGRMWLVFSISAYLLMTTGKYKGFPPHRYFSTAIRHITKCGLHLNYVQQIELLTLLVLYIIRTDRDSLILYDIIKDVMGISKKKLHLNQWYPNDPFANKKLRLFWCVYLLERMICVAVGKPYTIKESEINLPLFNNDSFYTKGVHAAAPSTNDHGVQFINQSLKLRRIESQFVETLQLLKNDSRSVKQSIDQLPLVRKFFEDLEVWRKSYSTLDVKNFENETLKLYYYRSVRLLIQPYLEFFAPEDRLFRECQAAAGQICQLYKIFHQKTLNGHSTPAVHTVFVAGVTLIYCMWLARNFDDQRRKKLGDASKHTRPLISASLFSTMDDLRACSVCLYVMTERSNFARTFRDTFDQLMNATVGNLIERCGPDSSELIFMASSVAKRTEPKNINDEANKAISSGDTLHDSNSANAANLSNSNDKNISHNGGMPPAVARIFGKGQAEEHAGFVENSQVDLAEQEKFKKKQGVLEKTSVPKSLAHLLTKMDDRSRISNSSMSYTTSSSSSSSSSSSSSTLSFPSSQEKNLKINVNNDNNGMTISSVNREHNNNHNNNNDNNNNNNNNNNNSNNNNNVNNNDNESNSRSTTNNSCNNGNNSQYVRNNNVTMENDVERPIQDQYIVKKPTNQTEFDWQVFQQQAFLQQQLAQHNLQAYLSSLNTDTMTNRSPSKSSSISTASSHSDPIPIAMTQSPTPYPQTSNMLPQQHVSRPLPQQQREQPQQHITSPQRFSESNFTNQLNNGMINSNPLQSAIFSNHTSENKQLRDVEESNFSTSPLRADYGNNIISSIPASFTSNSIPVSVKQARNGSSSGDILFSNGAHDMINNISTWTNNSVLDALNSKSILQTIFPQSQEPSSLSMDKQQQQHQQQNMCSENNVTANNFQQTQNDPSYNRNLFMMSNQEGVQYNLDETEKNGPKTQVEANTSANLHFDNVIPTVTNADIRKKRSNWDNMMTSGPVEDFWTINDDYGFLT
row,Sequence,PBM E-score
1,CGAAGGCA,-0.0856
2,CCGCGGAA,0.414
3,TATCCTGA,-0.121
4,CCTAAACG,-0.0312
5,CGAGGTCC,0.333
6,AAGTGGTA,-0.0771
7,AGGCTCCA,-0.133
8,AATGCGGA,0.396
9,TACGGTCA,0.0722
10,AAAGAAGA,-0.0104
11,GCCTATAA,-0.116
12,ACGGAGCT,0.395
13,CGGATTTA,0.451
14,CCAGCATC,-0.0271
15,CTCCGCAC,0.41
16,AGGGGATC,-0.0127
17,CGTCCACC,-0.00012
18,AACCTAGT,-0.00542
19,ACTCCTTA,-0.0802
20,CGCCTAAA,-0.186
21,AACACCGG,0.411
22,ATGGCTAC,-0.185
23,ACGGACAA,0.355
24,TCGGGTCA,0.232
25,ACCGATAA,0.269

row,Sequence,PBM E-score
1,ACCTCAGA,-0.0802
2,CCACAATC,0.0776
3,CAGGAGCG,-0.00543
4,CACGGAGA,0.429
5,ATTGTAGG,-0.0526
6,AATATCGC,0.125
7,GACCCCGC,0.247
8,CCGTCGTA,0.0447
9,ATTATCCA,-0.155
10,AAAGCACA,-0.103
11,AAATCCAG,-0.0486
12,ACCGCGAC,0.0815
13,GGTTGATA,-0.0138
14,CCGTTCCG,0.402
15,AGCCGGTA,0.352
16,ATCGGAAT,0.443
17,CAAAGCGG,0.175
18,TCCGACAA,0.39
19,TAGGAGCA,-0.184
20,GGGACAAC,-0.104
21,CTCCGGCC,0.455
22,AAGCCCGG,0.416
23,GGACCGCA,0.238
24,GGTAGAAA,-0.0702
25,ACCGCCCA,0.154

row,Sequence,PBM E-score
1,AATATCTC,0.0682
2,CGTTCGGA,0.41
3,GCGGGGTA,0.323
4,ATGCGCTC,-0.034
5,GTATGGCA,-0.204
6,ACTTAAGG,-0.105
7,TATCGGAA,0.413
8,AGGAGGAC,-0.294
9,AACGGGCA,-0.0928
10,CGGACAAG,0.383
11,CCCGACAA,0.281
12,CAAGTGCA,-0.362
13,GTGTGGTA,-0.165
14,AGTCAGCG,0.0403
15,TATCCCGA,0.258
16,CCGGAAAA,0.453
17,CGAGAATA,0.0398
18,AAGTCCGC,0.46
19,TCCGGCAA,0.431
20,ATGGAGTC,0.0654
21,ACGTACTG,-0.138
22,CACCGGGA,0.352
23,GCGATCCC,0.0902
24,ATACCTTG,-0.236
25,ACACCGAC,0.26

row,Sequence,PBM E-score
1,GTTTCGCA,-0.0936
2,GATGGCCA,-0.102
3,AGGAGCGA,-0.0963
4,CCATCGCC,0.075
5,ATGCACCG,0.178
6,GTCATGAC,0.0612
7,ATGGAGTA,0.0152
8,ACTCCTGG,-0.0351
9,GCGGAGAC,0.4
10,TCGATGAA,-0.11
11,GAAAGTAA,-0.0679
12,CAACTTAG,0.0176
13,CTCGGAAC,0.381
14,CATCCGAC,0.289
15,GCTATAGA,-0.234
16,GTCCGATA,0.414
17,CTATAGAC,-0.167
18,CTCGGATC,0.34
19,CGGCCGAC,0.309
20,CTCCGTAA,0.41
21,AGGAATCA,-0.0846
22,CAAAAAGG,-0.203
23,TACTTTAA,-0.122
24,AGGACCGA,0.0864
25,CTTCTAGA,-0.215

row,Sequence,PBM E-score
1,GCGGAGAA,0.436
2,GCAGACGA,-0.119
3,CGATCGTA,0.00037
4,AATGCTTC,0.0555
5,GCTTTTGA,-0.0305
6,ACACTCCG,0.398
7,GCAACCAC,0.00041
8,CGCTCCGC,0.317
9,GGTTAGAA,-0.15
10,CGTCGTTC,0.137
11,ACGGAGAG,0.336
12,AATTCCCG,0.345
13,ACGCTCTA,-0.183
14,CAGAAATA,0.0765
15,CCGCGGAG,0.449
16,GAAGACAA,-0.0383
17,CCTCGGAG,0.456
18,AGGCCTAC,-0.167
19,AACCCTAA,-0.0663
20,CTCGACCA,-0.232
21,ATGTTCTG,-0.11
22,AACCTCCT,-0.122
23,ATGCACAC,-0.153
24,ACTCCCCG,0.338
25,ATATCTCA,0.0231

row,Sequence,PBM E-score
1,AGGAGGTA,-0.0558
2,GCTAAGAC,-0.0188
3,ACGTCCGA,0.346
4,GTGGACAA,0.124
5,GTAAGAAA,-0.0755
6,ACCCTAAG,-0.173
7,TCGGAACA,0.417
8,AAACCCGG,0.428
9,TCATCGCA,-0.0812
10,CGGCCTTA,0.352
11,GCGGAACA,0.344
12,AGTCCGTG,0.343
13,ACGCCGAC,0.343
14,CCGCCCCG,0.42
15,ATTGGCAC,-0.247
16,GCCCTCAC,-0.226
17,CACTCCGC,0.393
18,ACACTGCC,0.154
19,CTCCGCGA,0.403
20,CAGCTATG,-0.344
21,CGCCGCAG,0.264
22,GCCGGATA,0.4
23,CCCACCGC,0.225
24,CCGTTGAC,0.0534
25,CCAGCGCA,0.0176

row,Sequence,PBM E-score
1,ATCCGGGA,0.332
2,CGGGTAAA,0.156
3,TACTCCAA,-0.243
4,ACTCAACT,0.0546
5,AATTTCCT,0.0327
6,CATGCTGC,-0.0378
7,CCACATCC,0.0271
8,TGGAACAA,-0.206
9,CATTTCCA,-0.0597
10,AGGAGTTA,0.232
11,GCCTCATA,-0.00634
12,ATCCGAAT,0.395
13,GTATGGGA,-0.174
14,GCGGACTA,0.384
15,ATGCCGCG,0.304
16,ACCGGAGT,0.481
17,AACTGGGG,0.00524
18,CGACCGAA,0.148
19,CCCGGATC,0.403
20,CCCATAAG,0.0166
21,CGTCCGCA,0.246
22,ATAACTTG,-0.14
23,GTGCCTTA,-0.129
24,CGAGTACA,0.0348
25,GGGACTTA,-0.0692

row,Sequence,PBM E-score
1,GAGGAGTA,0.0495
2,GGCCGGCA,0.394
3,TACGCATA,-0.0249
4,ACCGAGAA,0.109
5,GCCGCGGC,0.406
6,CTACCGGA,0.348
7,CTGACTTC,0.088
8,AATTAGCC,0.0197
9,AACTCCCG,0.365
10,ATGTTGCC,-0.036
11,AGGCTCCC,-0.0902
12,CACCGCCC,0.218
13,ATATCCGG,0.413
14,CGGCATTA,0.405
15,AACTCGGT,0.00153
16,ATCGGAGA,0.455
17,AGAGTCAC,-0.333
18,GGTCCGCA,0.278
19,CCTCCTGA,-0.172
20,GTCCGCCA,0.293
21,GACCGGCA,0.258
22,CCCCAGAA,0.00338
23,CCGCCGGC,0.41
24,AAGGAGTC,-0.127
25,CGACTGTA,-0.139

row,Sequence,PBM E-score
1,ACCGATCG,0.26
2,AACTCCGA,0.496
3,TCCGCGAA,0.343
4,TCCGGGAA,0.419
5,ACTGTTGC,0.0649
6,ACGGAACC,0.213
7,CTTAGGTA,-0.0818
8,CAACTCCC,0.154
9,CTTTGGTA,-0.0286
10,CGAACGCA,0.106
11,AACCGTGA,-0.0334
12,CTCTCGAA,-0.33
13,AAACCCAA,0.0205
14,CTCCCAGC,-0.0468
15,GCGGATAA,0.314
16,CCGCGCCC,0.191
17,CATGGCCG,0.224
18,ATCCGGAC,0.424
19,TGGAGGAA,-0.131
20,ACGGACCG,0.335
21,AATCCGCT,0.269
22,CTCCAGCA,-0.256
23,AGGTGCAC,0.0215
24,AGTCCGCC,0.424
25,CCGGAGAG,0.456

row,Sequence,PBM E-score
1,AAGCGTTG,-0.256
2,ACTCAATA,-0.101
3,AATCCGCC,0.319
4,AAGTGCCT,-0.328
5,CACAAAGA,-0.197
6,ACCGCGGC,0.305
7,CACTCCTG,-0.0899
8,AAGCTCCC,-0.139
9,CTGAATTC,-0.0397
10,GATCGGAA,0.408
11,TAGTCGGA,0.414
12,TCACCGCA,0.0213
13,GTCTTACA,-0.252
14,CGTCCGGC,0.407
15,ATTGGAAC,-0.0837
16,GAAGCTAC,-0.144
17,ATGTCGGA,0.397
18,ATCTGTGC,-0.167
19,ACAAAGCG,-0.0993
20,AACCACTG,-0.136
21,ATGCCGAC,0.318
22,GTCAAGAC,-0.133
23,CCTCCGGC,0.448
24,AGGAGTAA,0.0423
25,GCCCGAAC,0.215

row,Sequence,PBM E-score
1,ACCCGGAC,0.396
2,AATTCTCT,-0.113
3,AAAAGGTG,-0.196
4,ACAGGCCG,0.156
5,CTCTCTTA,-0.169
6,CGGCGGCA,0.281
7,ATTGTCCA,-0.113
8,CCAATGTC,-0.156
9,GGGCTACA,-0.0376
10,AACTTCCT,0.00298
11,CAGAGGAG,-0.243
12,ATTCCCGG,0.411
13,ACAAGACA,-0.0802
14,CCCACTGA,-0.155
15,GGAACTCA,0.189
16,GACGGAGA,0.453
17,TGTCCGAA,0.407
18,ACCGGGAT,0.388
19,AATACCTG,-0.107
20,CGGGACTC,0.341
21,GAGTCCGA,0.392
22,AATAATAT,0.23
23,CTTTACAC,0.022
24,GGAGAAAC,0.309
25,AAGTCCCT,-0.213

row,Sequence,PBM E-score
1,AGCGTCTC,0.0181
2,TATTCCGA,0.453
3,CCGATTTA,0.396
4,AACTCCCA,0.155
5,GCCGATAA,0.301
6,AGGCGGAA,0.304
7,CCAGCCTC,-0.302
8,ATACCGGG,0.334
9,ACCGGAGG,0.441
10,GCGCAGTA,0.0804
11,AAATCAGT,0.0231
12,AAAAGTCC,0.371
13,GTGCCGTA,0.0749
14,CTCATGGC,-0.0203
15,CTTCGGCC,0.154
16,GGCTCCGA,0.393
17,ACCACGGA,0.341
18,ACCCGGAT,0.238
19,CTGCAACC,-0.27
20,ATTCCCCG,0.375
21,CCGGATCA,0.385
22,ACACCACT,-0.0175
23,CGGAAAAC,0.373
24,AAATCGGA,0.43
25,ATCAAAAA,0.0906

row,Sequence,PBM E-score
1,CAACTGGG,-0.0669
2,GCGGACAC,0.216
3,GTCGGATA,0.312
4,CCGGAGAC,0.444
5,ACGCCCCG,0.229
6,GCTATCAC,-0.108
7,ATTTTCCC,0.063
8,GGCGGAGA,0.444
9,AAATTCAA,0.0115
10,ATATCGGA,0.391
11,GCGACGGA,0.313
12,ACCCTTAT,-0.098
13,GGGAGGTA,-0.0269
14,ACGACGCG,0.0212
15,GTACCGCA,0.164
16,ACGGATCG,0.142
17,CCCGACGA,0.213
18,CGTGCCAA,-0.0693
19,AGAAGCCG,0.241
20,GCATACCC,-0.0377
21,CTGAGGAC,0.0445
22,CCTCCTAA,-0.122
23,CCGCGCAG,0.274
24,AGGTTCAG,0.0375
25,GAACCGGA,0.426

row,Sequence,PBM E-score
1,AGTTCCGG,0.433
2,AGAGTTAC,-0.362
3,CAGGCCGG,0.176
4,CCTCCAAG,-0.202
5,GCGGCGGA,0.453
6,ATCCCGCC,0.297
7,AAGGTGCC,-0.0322
8,AATGCTGC,-0.0877
9,TAGGACAA,-0.233
10,CAACCCCG,0.397
11,AGGCCACG,-0.0792
12,GCTTTCCA,-0.0584
13,ATTCTCCA,-0.052
14,AGGGTGCC,-0.211
15,GAAATCGC,0.214
16,GACCTGAC,-0.198
17,CCCGGCGG,0.396
18,AAGCTCTG,-0.356
19,TATATGCA,-0.245
